An excerpt weighted towards active compounds, which were near 7.5% of everything screened.
NPC1 promoter act: activates the NPC1 promoter | Potency, µM (series often up to 9.22 µM), without a hit: at the highest dose activation, hits mostly activators | 320,000 compounds, 2.4% hits | Huh7 NPC1 promoter luciferase reporter, 24 h; also: % of control where 0% means no effect; nearly all actives have a fitted effect of over 60% in size
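Cells: Huh7 expressing luciferase under the NPC1 promoter, 1500/well. Seeded 2 h, compound added, incubated 24 h at 37 °C. Luciferase reagent, 10 min ambient, then luminescence.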
Rab9 promoter act: Rab9 promoter activation | Potency, µM (doses to about 9.22 µM), for inactives: at the top dose activation, negative = inhibition, most hits filed as activators | 320,000 compounds, 2.8% hits | Huh7 Rab9 promoter-luciferase reporter, luminescence, 24 h; also: % of control where 0% means no effect; nearly all actives have a fitted effect of over 60% in size
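Huh7 cells stably carrying Rab9 promoter–luciferase reporter, plated 1500 cells/well, compound added after 2 h and incubated 24 h at 37 °C; luciferase luminescence then read after 10 min with detection reagent.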
FLuc counter: inhibits or activates purified firefly luciferase, miR-21 counter-screen. P08659. purified FLuc, Km substrates, luminescence inhibition. Potency, µM (doses to about 57.5 µM), for the others: top-dose activity change, negative = inhibition, usual class: inhibitors. 360,000 compounds, 6.9% hits. AID 588342;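 also: plate controls were vehicle for no effect and reference inhibitor for full effect; nearly all actives have a fitted effect of over 55% in size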
Target sequence (P08659 whole entry, looked up): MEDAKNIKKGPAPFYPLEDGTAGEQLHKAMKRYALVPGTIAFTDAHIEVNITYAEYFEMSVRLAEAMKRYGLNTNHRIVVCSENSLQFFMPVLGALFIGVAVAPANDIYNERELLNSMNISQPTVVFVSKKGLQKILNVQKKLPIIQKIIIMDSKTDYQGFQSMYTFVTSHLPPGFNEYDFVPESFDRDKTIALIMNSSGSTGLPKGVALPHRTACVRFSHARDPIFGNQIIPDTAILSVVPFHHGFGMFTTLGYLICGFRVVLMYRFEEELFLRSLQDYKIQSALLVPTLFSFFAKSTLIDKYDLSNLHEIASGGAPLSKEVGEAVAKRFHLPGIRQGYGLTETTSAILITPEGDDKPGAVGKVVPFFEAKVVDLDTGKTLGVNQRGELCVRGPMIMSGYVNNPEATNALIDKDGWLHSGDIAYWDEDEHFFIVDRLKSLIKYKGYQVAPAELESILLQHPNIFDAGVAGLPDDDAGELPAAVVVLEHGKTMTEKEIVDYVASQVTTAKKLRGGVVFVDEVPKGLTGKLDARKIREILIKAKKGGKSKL
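Purified P. pyralis luciferase (10nM final) with 10uM D-luciferin and 10uM ATP (Km levels) in 50mM Tris acetate pH 7.5, 10mM Mg acetate, 0.01% Tween-20, 0.05% BSA; qHTS 6-point titration, ~60 µM downward; luminescence read.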
SMN2 splice enh: SMN2 splice variant enhancement; HEK293 SMN2-luciferase splicing reporter, luminescence, 30-36 h; 210,000 compounds, 2.8% hits; Potency, µM (doses to about 46.1 µM), inactives show at the top dose activity change, positive = activation, most hits filed as activators; also: % of control where 0% means no effect; nearly all actives have a fitted effect of over 55% in size
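qHTS luciferase splicing reporter: luminescence rises when SMN2 exon 7 is included in transfected HEK293 cells. Compound exposure lasted 30-36 h at 37C, with 4.5 mM final sodium butyrate as control, followed by a ONE-Glo read.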
ELG1 genotoxic: inducers of genotoxicity in HEK293T ELG1-luciferase cells; HEK293T ELG1-luciferase reporter, luminescence, 16 h; Potency, µM (doses to about 46 µM), for the others: at the highest dose activity change, positive = activation, actives largely listed as activators; 330,000 compounds, 1.3% hits; AID 504466; also: % of control where 0% means no effect; nearly all actives have a fitted effect of over 60% in size
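Genotoxicity was scored as increased ELG1-luciferase reporter signal, measured by ONE-Glo luminescence (30 min, room temperature). Compound or vehicle exposure of the HEK293T reporter cells lasted 16 hr at 37°C.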
* hit, by the source's call; ? = inconclusive; . = not tested or not shown; [ ] = dose if it differs, or a comment. Calls follow the shape of the dose curve; as a rule, active = well fitted curve in the direction sought with a large enough effect; inconclusive = small, poorly fitted or top-dose-only effect, or another doubt; inactive = no such curve, though single readings can be large; an effect the other way counts as inactive or inconclusive. Potency is read from the fitted curve at half-maximal effect.

SMILES	NPC1 promoter act	Rab9 promoter act	FLuc counter	SMN2 splice enh	ELG1 genotoxic
Fc1ccc(-c2nc(Nc3ccc(F)c(Cl)c3)nc3c2COc2ccccc2-3)cc1	.	.	-15%	.	.
Cc1sccc1/C=N/NC(=O)c1cccc2ccccc12	13%	15%	-1%	10%	1%
CC1CCC2(CC1)OCC1(CCC3(COC4(CCC(C)CC4)OC3)C1=O)CO2 (stereo unspecified)	-9%	-5%	-10%	-13%	-2%
Cc1cccc(C(=O)N2CCc3cc(CNC(=O)CCc4ccccc4)ccc32)c1	.	.	-5%	.	.
COc1ccccc1C(=O)Nc1ccc2c(c1)CCCN2C(=O)c1cccs1	0%	15%	17µM*	.	-7%
Cc1nnc(NC(=O)C23CC4CC(CC(C4)C2)C3)s1	-2%	-3%[1.84 µM]	-15%	.	-1%
CC(C)COc1cccc(-c2cc(C(=O)Nc3ccon3)c3ccccc3n2)c1	-2%	0%	?	.	-19%
Cc1ccc(/C=C/C(=O)Nc2nc3ccccc3[nH]2)cc1	3.2µM*	1.8µM*	?	10µM*	10µM*
COc1ccc(C2NC(=O)C(C#N)=C(S)N2c2cccc(C)c2)cc1OC (stereo unspecified)	-9%	-8%	?	-3%	-2%
COc1ccc(N2CCN(C(=O)CSc3nc(-c4ccccc4)no3)CC2)cc1	.	.	7%	.	.
CN(C)/C=N/c1sc2c(c1C#N)CCCCC2	?	?	21µM*	?	?
COc1ccccc1C(=O)NC1=NC(c2ccc(Br)cc2)CC(=O)N1 (stereo unspecified)	.	.	4.8µM*	11µM*	.
N#CC1(c2ccc(NC(=O)c3ccccc3)cc2)CCCC1	0.28µM*	0.4µM*	1.3µM*	14µM*	?
COCCn1c(=O)c(CCc2ccccc2)nc2cnc(OC)nc21	.	.	.	-9%	.
O=C(COC(=O)Cn1nnc2ccccc21)NC1CCCC1	-1%	-2%	6%	.	-6%
CC(C)(C)c1csc(N/N=C/c2cccnc2)n1	?	3.2µM*	12µM*	?	?
COc1ccccc1-n1cnc2cc(NCc3ccccn3)ccc21	-3%	16%	15µM*	11%	10%
Cc1sc2ncn(CC(=O)NCCCC(=O)N3CCN(Cc4ccc5c(c4)OCO5)CC3)c(=O)c2c1C	-8%	-10%	-20%	-44%	-11%
COc1ccc(-c2cnc3c(-c4ccc(F)cc4)cnn3c2N)cc1	0.4µM*	0.32µM*	0.6µM*	.	?
Cc1nn(-c2ccccc2)c(/N=C/c2ccc(O)cc2)c1-c1ccccc1	?	?	-5%	18µM*	14%
CC(=O)c1ccc(NC(=O)c2cccc(NC(=O)c3ccccc3)c2)cc1	16%	29%	?	.	10%
CCc1ccc(OCc2ccc(C(=O)NCc3ccccn3)o2)cc1	?	?	?	5µM*	?
CN(C(=O)COC(=O)c1cc([N+](=O)[O-])ccc1Cl)c1ccccc1	3%	3%	0%	.	1%
N/C(=N\OC(=O)/C=C/c1ccc(Br)cc1)c1ccccn1	1.8µM*	2.2µM*	9.5µM*	18µM*	?
NC(=O)NC(=O)C(c1ccccc1)N1CCN(S(=O)(=O)Cc2ccccc2)CC1 (stereo unspecified)	-3%	-3%	6%	.	-2%
SMILES	NPC1 promoter act	Rab9 promoter act	FLuc counter	SMN2 splice enh	ELG1 genotoxic
C=CCOc1c(Br)cc(/C=N/n2c(CC)n[nH]c2=S)cc1Br	0%	1%	-9%	-13%	1%
COc1ccc(-n2nc3cc(C)c(N)cc3n2)cc1Cl	2.2µM*	2.8µM*	1.1µM*	.	?
CCCCc1ccc(NC(=O)Nc2cccnc2)cc1	?	?	6µM*	.	?
CCOc1ccc(N=CC2=C(O)CC(C)(C)CC2=O)cc1	-2%	-2%	24µM*	-10%	?
Cc1ccnc(NC(=O)Nc2ccc3c(c2)N(C)C(=O)CS3)c1	3.5µM*	2.8µM*	3µM*	11µM*	?
CSc1nc(-c2ccccc2)c(C#N)c(=O)[nH]1	0%	-3%	-1%	.	-2%
Cc1ccccc1OCc1nc2ccccc2c(=O)n1/N=C/c1c[nH]c2ccccc12	-3%	-10%	-14%	?	-4%
O=C(Nc1nccs1)C(=O)c1c[nH]c2ccccc12	?	3.2µM*	7.6µM*	?	8.2µM*
Cc1ccc(-c2nc(-c3ccccn3)no2)cc1Cl	0.35µM*	0.32µM*	0.13µM*	.	?
CCOC(=O)c1ccc(N2N=C(C)/C(=C/C=C/c3ccco3)C2=O)cc1	-6%	-2%	?	7%	18%
N#C/C(=C\c1cccnc1)c1ccc([N+](=O)[O-])cc1	-3%	3%	-11%	.	-4%
Cc1cc(=O)oc2cc(NC(=O)c3ccccc3C(=O)O)ccc12	2%	-2%	11µM*	.	-3%
O=C(NCCC1=CCCCC1)NC1CCCCC1	1.4µM*	0.79µM*	6.7µM*	7.1µM*	?
O=C(NC1CC1)c1cc(-c2cccs2)on1	.	.	11µM*	.	.
COc1ccc(OC)c(CNC(=O)c2ccc(C)c(NC(=O)c3nsc4ccccc34)c2)c1	.	.	-5%	.	.
COc1ccc(CNC(=O)CN(C(=O)CCC(=O)Nc2ccccn2)c2cccc(C)c2C)cc1	-1%	1%	0%	.	-8%
O=C1COc2ccc(C(=O)COC(=O)c3ccco3)cc2N1	0%	-1%	12µM*	.	1%
O=C(CSc1nc2ncccc2[nH]1)NC1CCCC1	2%	0%	-2%	.	0%
CC(=O)c1c(C)nc(-c2ccc(Cl)cc2)nc1N	3.5µM*	3.2µM*	6.7µM*	10µM*	4.1µM*
CC(C)(C)NC(=O)CSc1nc2[nH]ncc2c(=O)[nH]1	-5%	-7%	-2%	8%	5%
Cc1ccccc1C=O	-1%	-1%	0%	0%	2%
COc1ccc(C(=O)Nc2nnc(SCC(=O)NCC3CCCO3)s2)cc1OC (stereo unspecified)	21%	15%	12µM*	.	24%
COc1ccc(OC)c(Nc2ncnc3c2cnn3-c2cccc(C)c2)c1	-26%	-10%	-18%	?	0%
